Sampled rows, rich in hits. Any-hit rate of the full collection: about 12%.
NS1 inh: blocks influenza NS1 protein function | Potency, µM (titrated, usually from 46.1 µM) | actives 0.4% (n = 270,000) | AID 2326; calls by dose curve; also: actives are rising curves; nearly all actives have a fitted effect of over 50% in size
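OD600 was taken as the measure of yeast growth restored by compound in an NS1-expressing S. cerevisiae strain. Cells had been washed out of glucose medium and diluted 1:100 into galactose -URA medium, pH 6.0.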
AMA1 RON2 block: AMA1-RON2 (P. falciparum) interaction inhibition; AlphaScreen AMA1-biotinylated RON2 peptide binding; Potency, µM (top dose mostly 58.2 µM), usual class: inhibitors; actives 0.2% (n = 360,000); AID 720542; also: nearly all actives have a fitted effect of over 45% in size
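AMA1 (3D7) with his tag at 25 nM final met compounds first, then biotinylated RON2 peptide at 25 nM; detection used donor plus acceptor beads, 10 µg/mL apiece, read by AlphaScreen after 30 min at room temperature.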
SARS PLpro yeast-1: inhibitors of SARS-CoV papain-like protease in yeast | S. cerevisiae expressing SARS-CoV PLpro, growth rescue | Potency, µM (doses to about 32.9 µM), actives largely listed as activators | actives 0.19% (n = 330,000) | AID 485353; calls by dose curve; also: nearly all actives have a fitted effect of over 55% in size
HCV inhibitor: HCV inhibition | Potency, µM (titrated, usually from 41.8 µM), actives largely listed as inhibitors | actives 3.4% (n = 340,000) | AID 651820 | Huh7.5.1 HCVcc-Cre infection, luciferase reporter, 44 h
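Whole-lifecycle infectious HCVcc-Cre system; cells 1,000/well, compound then virus (~0.5 moi) added 4 h after plating, 44 h culture. Luciferase read 15 sec following 15 min substrate incubation, room temp.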
Pf growth 96h: P. falciparum growth inhibition at 96 hours; P. falciparum luciferase reporter growth, 96 h; Potency, µM (series often up to 28.7 µM), usual class: inhibitors; actives 6.9% (n = 320,000); AID 504834
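Erythrocytes infected with luciferase-expressing P. falciparum were dispensed at 2% hematocrit and 0.05% parasitemia (final), then incubated with compounds 96 hours at 37 C in 5% CO2. Luminescence after detection reagent addition reported growth.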
Pf growth 48h: P. falciparum growth inhibition at 48 hours (one generation); actives 5.9% (n = 310,000); P. falciparum luciferase growth in erythrocytes, 48 h; AID 504832; Potency, µM (doses to about 28.7 µM), actives largely listed as inhibitors
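Firefly luciferase activity from engineered P. falciparum reports growth; inhibitors lower the luminescent signal. Cultures contained 2% hematocrit erythrocytes at 0.1% final parasitemia.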
Flu NS1 inh: validation of influenza NS1 protein function inhibitors; AID 492980; shares compounds with NS1 inh; 1,400 tested, under 10 active; activity change, negative = inhibition, % at 32.9 µM; influenza NS1 function cell assay, 15-point titration; calls by dose curve
SARS PLpro yeast-2: Validates SARS-CoV PLpro inhibitor hits in yeast. yeast expressing SARS-CoV PLpro, growth phenotype rescue. calls only. shares compounds with SARS PLpro yeast-1. actives 19% (n = 1,000); call rule not given here
HCV confirm: HCV inhibition, cherry-pick confirmation; shares compounds with HCV inhibitor; actives 78% (n = 640); HCVcc-Cre infectious virus cell assay, luciferase, inhibition; Potency, µM (doses to about 41.8 µM), most hits filed as inhibitors; also: nearly all actives have a fitted effect of over 80% in size
HCV host tox: host cell cytotoxicity counter-screen for HCV inhibitors; shares compounds with HCV inhibitor; HCV host cell line cytotoxicity counterscreen; Potency, µM (series often up to 41.8 µM), actives largely listed as inhibitors; actives 22% (n = 640);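 also: 44 h compound exposure; nearly all actives have a fitted effect of over 55% in size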
Hits are given with their value; n = inactive; u = inconclusive; x = no result given; + = active, no number; [ ] = another dose, or the depositor's remark. Unless noted, calls follow the shape of the dose curve; as a rule, active = well fitted curve in the direction sought with a large enough effect; inconclusive = small, poorly fitted or top-dose-only effect, or another doubt; inactive = no such curve, though single readings can be large; an effect the other way counts as inactive or inconclusive.

SMILES | NS1 inh | AMA1 RON2 block | SARS PLpro yeast-1 | HCV inhibitor | Pf growth 96h | Pf growth 48h | SARS PLpro yeast-2 | others
S=C(NCCN1CCOCC1)Nc1ccc(Cl)cc1 | n | n | n | n | n | n | x
COc1ccc(C(=O)Nc2ccc(Cl)c(S(=O)(=O)Nc3ccccc3OC)c2)cc1 | n | n | u | u | u | u | u
O=C(C1=C(O)C(=O)N(CCCN2CCOCC2)C1c1ccncc1)c1cc2ccccc2o1 (stereo unspecified) | n | x | 12.6µM | n | u | n | +
Cc1onc(-c2ccccc2Cl)c1C(=O)NCc1nnnn1-c1ccc(F)c(F)c1 | x | n | x | x | x | x | x
O=C(N/N=C/c1cc(Cl)ccc1O)C(=O)Nc1ccccc1OC(F)(F)C(F)F | n | n | 2µM | u | n | u | n
Cc1cccc(NC(=S)NC2CCCC2)c1 | n | n[2.32 µM] | u | n | n | n | +
CS(=O)(=O)N1CCN(c2ccc(C(=O)NC34CC5CC(CC(C5)C3)C4)cc2[N+](=O)[O-])CC1 | n | n | n | n | u | u | x
Cc1nn(C)c(C)c1/C=C1/CC2C3CC=C4CC(O)CCC4(C)C3CCC2(C)C1=O (stereo unspecified) | n | u | 12.6µM | n | u | u | n
O=c1[nH]c(=S)[nH]c2sc3c(c12)CCCCCC3 | n | n | n | n | u | n | x
COCCNC(=O)Cn1c(=O)n(Cc2ccc(C(=O)NCc3ccco3)cc2)c(=O)c2ccccc21 | u | n | u | n | n | n | x | Flu NS1 inh=n
Cc1cccc(Oc2ccccc2NS(=O)(=O)c2ccc(CCC(=O)O)cc2)c1 | x | n | 2.24µM | n | n | n | n
COc1ccc(/C=C(/NC(=O)c2ccccc2)C(=O)N2CCOCC2)cc1OC | u | n | n | n | n | n | x | Flu NS1 inh=n
CCCCn1c(N)c(N(CC(C)C)C(=O)CC2CCCCC2)c(=O)[nH]c1=O | x | n | n | n | n | u | x
COc1ccc(CCNC(=O)C(=O)NCC2OCCN2S(=O)(=O)c2ccc(OC)cc2)cc1 (stereo unspecified) | n | n | n | u | u | n | x
O=C(Cc1ccccc1)Nc1ccc2c(c1)OC1(CCCC1)O2 | x | n | n | n | n | n | x
O=C1c2ccccc2C(=O)N1Cc1ccc2c(c1)OCO2 | n | n | n | n | x | n | x
FC(F)(F)c1ccccc1Cc1c(-c2ccco2)nc2ccc(Br)cn12 | x | n | x | x | x | x | x
CC(C)COc1ccc(-c2nn(-c3ccccc3)cc2C(=O)Nc2nccs2)cc1 | 11.2µM | n | u | n | u | x | + | Flu NS1 inh=n
Cc1nc(N2CCN(Cc3ccc4c(c3)OCO4)CC2)c2oc3ccccc3c2n1 | n | u | x | n | x | x | x
Cc1cc(C)c2sc(NNC(=O)c3ccc(S(=O)(=O)N4CCc5ccccc5C4)cc3)nc2c1 | 11.2µM | n | 7.94µM | 2.82µM | 11.7µM | u | + | Flu NS1 inh=n
CC(Oc1ccc2c(-c3ccccc3)cc(=O)oc2c1)C(=O)NCCCn1ccnc1 (stereo unspecified) | n | n | n | u | u | u | x
O=C(c1ccc(NC(=S)NCc2ccco2)cc1)N1CCCCC1 | x | n | u | n | n | n | n
Cc1onc(-c2ccccc2)c1C(=O)N=C(N)c1ccc(C(F)(F)F)cc1 | n | n | n | n | n | n | x
Cc1ccc(N(C(=O)c2ccc3c(c2)OCO3)C2C=CS(=O)(=O)C2)cc1C (stereo unspecified) | n | n | x | n | n | n | n
Cc1ccc(C2CC2C(=O)NNC(=S)Nc2cccc(C)c2)cc1 (stereo unspecified) | n | n | 10µM | u | u | n | n
SMILES | NS1 inh | AMA1 RON2 block | SARS PLpro yeast-1 | HCV inhibitor | Pf growth 96h | Pf growth 48h | SARS PLpro yeast-2 | others
Cc1ccc(S(=O)(=O)c2nc(NCCN(C)C)sc2Cl)cc1 | n | n | u | n | u | x | n
Cc1cc(C)c(S(=O)(=O)N2CCCOC2CNC(=O)C(=O)NCCCn2ccnc2)c(C)c1 (stereo unspecified) | n | n | u | n | n | n | u
CN(C)c1ccc(C=O)c(Oc2ccccc2)c1 | x | n | x | x | x | x | x
CCCCCC(C)NC(=O)c1ccoc1C (stereo unspecified) | n | n | x | n | n | n | n
Cc1cccc(-n2c(O)c(C=NC3CCS(=O)(=O)C3)c3ccccc3c2=O)c1C (stereo unspecified) | n | n | n | n | n | n | x
COc1ccc(C(=O)CSc2nnc(NC(=O)C3CC(=O)N(c4ccccc4)C3)s2)cc1 (stereo unspecified) | n | n | u | n | n | n | u
CCc1ccccc1NC(=O)CN1CCN(C(=O)c2ccc(OCc3cn4ccccc4n3)cc2)CC1 | x | n | u | u | u | u | n
CCC(=O)N(C)CCc1cc2c(c(OC)c1/C=N/NC(=O)c1ccccc1O)OCO2 | n | n[11.6 µM] | u | n | n | n | +
O=C(Nc1c(F)cc(F)cc1Br)c1cccnc1 | n | n | n | n | n | n | x
CCc1ccccc1NC(=S)/N=C(\N)Nc1nc(C)c2cc(C)ccc2n1 | u | n | n | u | u | 2.94µM | x | Flu NS1 inh=n;HCV confirm=9.95µM;HCV host tox=u
CN(C)c1cc[n+](CC(=O)Nc2cc(C(F)(F)F)ccc2Cl)cc1 | n | n | u | n | 0.828µM | 1.65µM | n
COC(=O)c1ccc2c(=O)[nH]c(COC(=O)c3c(-c4ccccc4)noc3C)nc2c1 | x | n | n | u | u | n | x
O=C(NC(Cc1ccccc1)C(=O)O)/C(=C/c1ccc([N+](=O)[O-])cc1)NC(=O)c1ccco1 (stereo unspecified) | n | n | n | n | n | n | x
O=C1CCC(C(=O)OCc2cc(=O)oc3ccc4ccccc4c23)=NN1 | n | n | n | n | n | n | x
COc1ccc(CCNC(=O)COC(=O)C2CC2)cc1OC | x | n | n | n | x | x | x
COc1ccc(/C=N\N=C(N)N)cc1 | x | n | n | u | n | u | x
COc1cc(S(=O)(=O)N2CCOCC2)ccc1NC(=O)CN1c2cccc3cccc(c23)S1(=O)=O | n | n | n | u | u | n | x
COC(=O)c1ccc(COc2ccc(/C=N/NC(N)=S)cc2)o1 | n | n | n | n | u | u | x

Screening results: PubChem, National Center for Advancing Translational Sciences (NCATS)
